Experimental data published in the supplement of paper PMC10849652.
About 7,900 targets were measured; listed, in parts, are those with a hit and a random draw of the rest. About 0.6% of all pairs of compound and target were hits.

What was measured:
Test in all cases: log2 fold change, soluble protein after heating vs DMSO (PISA); higher = thermal stabilisation; K562 cells, 10 uM, 30 min; active = over 0.2 and 3.5 SD of the protein, either way, in both replicates (recomputed)
[1] = compound: C1=CC=C(C=C1)[C@H](COC2=CC3=C(C=C2)NC(=O)N3)NC(=O)C4=CC=CN(C4=O)CC5=CC(=C(C=C5)F)F
Procedure, shortened: (§1)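 K562 cells at 2×10^6 cells/mL were treated with 10 μM compound for 30 min. Aliquots were heated for 3 min across 48°C-58°C, pooled, and extracted in PBS with 0.5% NP-40 at 4°C; soluble protein was the supernatant after 21,000xg for 90 min. Soluble protein was quantified by TMTpro 16plex LC-MS/MS with channel sums equalised, and reported as log2 fold change in thermal stability against DMSO controls, with values from duplicates.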

[2] = compound: CC1=C(SC2=C1C(=N[C@H](C3=NN=C(N32)C)CC(=O)N)C4=CC=C(C=C4)Cl)C
Procedure, shortened: as §1

[3] = compound: CC1=C2C(=CC=C1)N=C(N(C2=O)C3=CC=CC=C3C)CN4C=NC5=C(N=CN=C54)N
Procedure, shortened: as §1

[4] = compound: Cc1sc2c(c1C)C(c1ccc(Cl)cc1)=N[C@@H](CC(=O)OC(C)(C)C)c1nnc(C)n1-2
Procedure, shortened: as §1

[5] = compound: c1ccc([C@@H]2C[C@H]2NC2CCNCC2)cc1
Procedure, shortened: as §1

Measured: log2 fold change

SNX5 (UniProt Q9Y5X3)
inactive: [1] -0.016 | [2] 0.045 | [3] 0.014 | [4] 0.04 | [5] -0.071

SLC39A1 (UniProt Q9NY26)
inactive: [2] -0.156 | [5] 0.053

SSBP4 (UniProt U3KPY3)
inactive: [3] 0

TM7SF2 (UniProt O76062)
inactive: [2] 0.182 | [3] -0.129 | [5] 0.159

SMARCA4 (UniProt P51532)
Chain of UniProt P51532 (P51532 whole entry, looked up): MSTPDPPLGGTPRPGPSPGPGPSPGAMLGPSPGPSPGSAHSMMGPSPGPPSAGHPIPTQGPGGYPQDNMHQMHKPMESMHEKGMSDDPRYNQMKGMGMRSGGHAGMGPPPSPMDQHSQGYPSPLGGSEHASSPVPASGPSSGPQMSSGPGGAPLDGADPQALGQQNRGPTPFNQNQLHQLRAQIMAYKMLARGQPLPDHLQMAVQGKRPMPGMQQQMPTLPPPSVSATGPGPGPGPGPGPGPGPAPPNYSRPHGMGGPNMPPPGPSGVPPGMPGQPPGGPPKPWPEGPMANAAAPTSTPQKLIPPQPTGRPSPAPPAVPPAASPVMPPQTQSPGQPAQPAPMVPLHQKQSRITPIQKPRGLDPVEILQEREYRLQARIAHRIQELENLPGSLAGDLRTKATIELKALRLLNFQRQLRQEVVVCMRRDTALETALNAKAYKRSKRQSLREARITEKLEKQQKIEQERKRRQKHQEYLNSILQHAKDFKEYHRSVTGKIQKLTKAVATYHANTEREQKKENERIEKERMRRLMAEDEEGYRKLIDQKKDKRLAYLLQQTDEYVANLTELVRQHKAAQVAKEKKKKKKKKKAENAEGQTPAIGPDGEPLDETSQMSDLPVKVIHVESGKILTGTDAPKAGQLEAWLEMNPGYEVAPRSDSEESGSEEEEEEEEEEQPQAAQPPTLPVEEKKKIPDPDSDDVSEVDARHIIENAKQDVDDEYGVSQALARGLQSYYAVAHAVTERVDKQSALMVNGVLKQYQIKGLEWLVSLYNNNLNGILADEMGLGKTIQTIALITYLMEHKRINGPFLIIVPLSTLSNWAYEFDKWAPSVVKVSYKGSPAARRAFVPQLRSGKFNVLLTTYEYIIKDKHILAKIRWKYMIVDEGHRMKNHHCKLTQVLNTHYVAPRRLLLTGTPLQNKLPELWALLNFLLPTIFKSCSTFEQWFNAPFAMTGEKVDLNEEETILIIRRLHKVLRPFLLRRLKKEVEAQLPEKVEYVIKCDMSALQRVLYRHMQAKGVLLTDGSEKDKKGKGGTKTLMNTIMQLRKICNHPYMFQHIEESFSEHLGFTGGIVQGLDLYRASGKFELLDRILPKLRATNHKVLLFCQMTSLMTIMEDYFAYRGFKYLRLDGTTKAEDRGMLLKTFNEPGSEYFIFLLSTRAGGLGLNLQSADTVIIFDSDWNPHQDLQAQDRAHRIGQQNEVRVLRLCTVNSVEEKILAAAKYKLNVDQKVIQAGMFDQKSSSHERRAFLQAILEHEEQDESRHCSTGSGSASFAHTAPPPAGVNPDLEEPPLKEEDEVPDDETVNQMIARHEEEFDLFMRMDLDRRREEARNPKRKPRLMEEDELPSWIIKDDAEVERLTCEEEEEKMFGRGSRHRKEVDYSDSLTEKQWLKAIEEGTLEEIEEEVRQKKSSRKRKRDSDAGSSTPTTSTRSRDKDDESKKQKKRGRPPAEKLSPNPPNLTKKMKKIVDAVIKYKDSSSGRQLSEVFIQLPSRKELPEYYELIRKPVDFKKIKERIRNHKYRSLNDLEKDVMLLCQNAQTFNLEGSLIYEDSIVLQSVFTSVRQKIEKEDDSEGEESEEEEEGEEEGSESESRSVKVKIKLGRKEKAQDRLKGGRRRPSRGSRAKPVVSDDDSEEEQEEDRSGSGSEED
inactive: [1] 0.073 | [2] -0.023 | [3] 0.244 | [5] -0.027

TC2N (UniProt Q8N9U0)
inactive: [3] 0.053 | [4] 0.08

STK26 (UniProt Q9P289)
inactive: [1] -0.077 | [2] -0.029 | [3] -0.006 | [4] 0.004 | [5] 0.026

SMARCB1 (UniProt Q12824)
inactive: [2] 0.057 | [3] -0.041 | [4] 0.015 | [5] 0.18

SNRNP27 (UniProt Q8WVK2)
inactive: [1] 0.027 | [2] -0.058 | [3] 0.021 | [4] 0.023 | [5] 0.044

SSBP4 (UniProt Q9BWG4)
inactive: [1] 0.086 | [4] 0.037

TAF6L (UniProt Q9Y6J9)
inactive: [2] -0.209 | [4] 0.048 | [5] 0.073

SUN1 isoform 9 (UniProt O94901)
inactive: [2] -0.114 | [3] 0.013 | [4] 0.109 | [5] 0.018

TENT5C (UniProt Q5VWP2)
inactive: [1] 0.017 | [2] 0.25 | [3] 0.122 | [4] 0.116 | [5] -0.35

TJP1 (UniProt Q07157)
inactive: [1] 0 | [2] 0.028 | [3] 0.069 | [4] 0.014 | [5] 0.023

TBC1D24 (UniProt Q9ULP9)
Chain of UniProt Q9ULP9 (Q9ULP9 whole entry, looked up): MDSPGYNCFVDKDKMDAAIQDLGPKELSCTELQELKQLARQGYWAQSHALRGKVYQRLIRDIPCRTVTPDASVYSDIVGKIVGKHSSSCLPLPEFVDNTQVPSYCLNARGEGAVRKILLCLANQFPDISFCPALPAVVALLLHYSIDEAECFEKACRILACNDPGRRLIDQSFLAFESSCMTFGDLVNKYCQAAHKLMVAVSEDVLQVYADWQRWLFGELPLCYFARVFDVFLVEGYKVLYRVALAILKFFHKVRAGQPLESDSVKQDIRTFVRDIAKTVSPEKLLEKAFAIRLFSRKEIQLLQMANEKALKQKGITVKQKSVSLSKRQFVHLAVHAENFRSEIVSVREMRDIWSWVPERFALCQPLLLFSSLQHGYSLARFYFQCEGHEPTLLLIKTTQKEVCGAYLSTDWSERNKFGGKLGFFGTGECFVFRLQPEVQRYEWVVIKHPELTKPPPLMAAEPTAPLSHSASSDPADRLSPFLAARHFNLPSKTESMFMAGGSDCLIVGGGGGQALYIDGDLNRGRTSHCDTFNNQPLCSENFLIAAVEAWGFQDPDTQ
inactive: [1] -0.108 | [2] 0.152 | [3] 0.02 | [4] -0.029 | [5] -0.061

SSB (UniProt E7ERC4)
inactive: [3] 0.188

TCOF1 isoform 3 (UniProt Q13428)
inactive: [4] -0.093

TACC2 (UniProt O95359)
Chain of UniProt O95359 (O95359 whole entry, looked up): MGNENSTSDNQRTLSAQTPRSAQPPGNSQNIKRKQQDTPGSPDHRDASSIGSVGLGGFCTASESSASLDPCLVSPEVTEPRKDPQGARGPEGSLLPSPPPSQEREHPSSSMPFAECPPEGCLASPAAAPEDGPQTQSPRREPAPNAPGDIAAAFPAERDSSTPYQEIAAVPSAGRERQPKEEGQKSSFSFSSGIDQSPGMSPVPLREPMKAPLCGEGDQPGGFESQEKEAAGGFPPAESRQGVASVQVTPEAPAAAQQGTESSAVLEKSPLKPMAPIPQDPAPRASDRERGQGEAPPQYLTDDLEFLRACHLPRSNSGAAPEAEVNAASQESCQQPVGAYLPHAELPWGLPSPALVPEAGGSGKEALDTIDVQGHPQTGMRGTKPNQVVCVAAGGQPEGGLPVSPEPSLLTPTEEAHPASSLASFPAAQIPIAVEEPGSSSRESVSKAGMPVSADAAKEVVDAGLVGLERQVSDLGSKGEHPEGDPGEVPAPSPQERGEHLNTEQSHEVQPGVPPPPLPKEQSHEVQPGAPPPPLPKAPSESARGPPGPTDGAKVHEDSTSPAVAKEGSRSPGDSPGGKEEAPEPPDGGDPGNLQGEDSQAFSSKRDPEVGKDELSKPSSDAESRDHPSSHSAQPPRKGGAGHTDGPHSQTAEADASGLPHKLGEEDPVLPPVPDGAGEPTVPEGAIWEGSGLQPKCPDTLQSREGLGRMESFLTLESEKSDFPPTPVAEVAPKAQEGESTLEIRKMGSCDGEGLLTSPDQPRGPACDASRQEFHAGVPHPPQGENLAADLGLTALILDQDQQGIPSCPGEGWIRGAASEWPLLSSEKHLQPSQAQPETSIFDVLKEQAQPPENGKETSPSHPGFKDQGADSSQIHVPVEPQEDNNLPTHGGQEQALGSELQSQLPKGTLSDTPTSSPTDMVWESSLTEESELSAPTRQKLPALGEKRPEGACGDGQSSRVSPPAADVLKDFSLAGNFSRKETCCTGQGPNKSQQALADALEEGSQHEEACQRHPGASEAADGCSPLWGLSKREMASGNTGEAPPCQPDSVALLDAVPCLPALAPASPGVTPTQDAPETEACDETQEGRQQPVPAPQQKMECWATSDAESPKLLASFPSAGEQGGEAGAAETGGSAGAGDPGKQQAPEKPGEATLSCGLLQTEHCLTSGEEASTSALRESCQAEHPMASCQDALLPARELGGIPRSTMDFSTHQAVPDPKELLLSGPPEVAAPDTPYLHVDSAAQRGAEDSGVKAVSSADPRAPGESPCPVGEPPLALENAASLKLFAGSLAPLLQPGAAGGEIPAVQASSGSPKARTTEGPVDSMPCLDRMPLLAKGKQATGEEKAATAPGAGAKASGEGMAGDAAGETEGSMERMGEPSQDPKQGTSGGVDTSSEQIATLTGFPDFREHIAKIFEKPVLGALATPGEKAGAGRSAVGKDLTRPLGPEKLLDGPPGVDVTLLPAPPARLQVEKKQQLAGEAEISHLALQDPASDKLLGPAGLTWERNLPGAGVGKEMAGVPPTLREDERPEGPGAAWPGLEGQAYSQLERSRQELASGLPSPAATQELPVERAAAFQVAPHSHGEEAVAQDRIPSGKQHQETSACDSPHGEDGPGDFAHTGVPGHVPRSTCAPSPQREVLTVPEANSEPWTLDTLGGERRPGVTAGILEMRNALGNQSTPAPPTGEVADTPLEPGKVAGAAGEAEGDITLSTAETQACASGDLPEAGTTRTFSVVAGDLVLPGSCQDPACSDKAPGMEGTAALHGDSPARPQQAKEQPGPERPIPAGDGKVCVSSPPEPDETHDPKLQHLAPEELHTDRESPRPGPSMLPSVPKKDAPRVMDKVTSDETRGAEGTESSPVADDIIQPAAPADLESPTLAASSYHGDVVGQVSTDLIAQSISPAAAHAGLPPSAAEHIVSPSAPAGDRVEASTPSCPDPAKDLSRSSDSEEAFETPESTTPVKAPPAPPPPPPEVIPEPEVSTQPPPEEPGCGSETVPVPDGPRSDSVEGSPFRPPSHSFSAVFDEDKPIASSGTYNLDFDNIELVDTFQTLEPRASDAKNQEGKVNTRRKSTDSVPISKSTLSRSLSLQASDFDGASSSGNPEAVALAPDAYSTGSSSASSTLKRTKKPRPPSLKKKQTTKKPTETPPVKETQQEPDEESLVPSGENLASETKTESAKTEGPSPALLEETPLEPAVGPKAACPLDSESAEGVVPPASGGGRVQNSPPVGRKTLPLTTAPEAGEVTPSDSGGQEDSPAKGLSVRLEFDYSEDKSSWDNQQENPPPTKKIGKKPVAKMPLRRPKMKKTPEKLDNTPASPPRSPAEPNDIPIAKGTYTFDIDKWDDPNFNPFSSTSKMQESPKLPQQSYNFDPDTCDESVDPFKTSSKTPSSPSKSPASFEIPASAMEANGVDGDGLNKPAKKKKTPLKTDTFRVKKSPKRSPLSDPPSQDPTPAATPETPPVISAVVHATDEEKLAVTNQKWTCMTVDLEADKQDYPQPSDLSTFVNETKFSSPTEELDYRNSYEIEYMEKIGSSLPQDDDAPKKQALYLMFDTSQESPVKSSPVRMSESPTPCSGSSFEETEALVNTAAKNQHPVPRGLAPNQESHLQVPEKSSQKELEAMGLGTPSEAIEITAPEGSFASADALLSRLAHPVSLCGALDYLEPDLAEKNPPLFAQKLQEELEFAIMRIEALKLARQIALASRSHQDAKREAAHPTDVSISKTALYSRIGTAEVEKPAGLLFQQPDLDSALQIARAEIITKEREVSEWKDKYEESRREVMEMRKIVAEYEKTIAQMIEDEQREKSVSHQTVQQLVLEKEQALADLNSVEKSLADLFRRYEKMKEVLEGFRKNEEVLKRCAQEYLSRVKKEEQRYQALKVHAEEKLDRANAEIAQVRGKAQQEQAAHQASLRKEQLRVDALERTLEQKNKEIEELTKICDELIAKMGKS
inactive: [1] -0.031 | [2] -0.03 | [3] 0.166 | [4] 0.011 | [5] 0.05

STXBP2 isoform 3 (UniProt Q15833)
inactive: [1] -0.15 | [2] -0.05 | [3] 0.071 | [4] 0.031 | [5] -0.03

SLC9A6 isoform 3 (UniProt Q92581)
inactive: [1] -0.057 | [2] 0.003 | [4] -0.005 | [5] 0.089

SRFBP1 (UniProt Q8NEF9)
inactive: [1] 0.011 | [2] -0.14 | [4] 0.048 | [5] -0.013

SUPT5H (UniProt O00267)
inactive: [1] -0.05 | [2] 0.109 | [3] 0.106 | [4] 0.001 | [5] -0.051

TDP1 (UniProt Q9NUW8)
inactive: [2] 0.068 | [5] 0.054

SLC8B1 (UniProt Q6J4K2)
inactive: [1] 0.094 | [2] 0.178 | [3] 0.019 | [5] -0.049
